# Laboratory results from PubChem BioAssay (NCI).
# About 83,000 compounds went through this panel and 20% of them were active in at least one assay; those are over-represented in the sample as a whole.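 Note: values are percent growth. 100 is the growth of untreated cells, values between 100 and 0 indicate rising inhibition; between -100 and 0 indicates cell death.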 Values without a mark were called inactive. Active and inactive are the calls of the source. How the source made its calls: active means growth percent below 10; inactive means the rest.
# How the values were obtained:
# Test in all cases: NCI-60 one-dose screen, 48 h (100 = growth as untreated, 0 = no growth, -100 = all killed)
# Details in all cases: 10 µM unless noted
# SK-MEL-2 melanoma = tested on: SK-MEL-2 melanoma
# SN12C renal = tested on: SN12C renal
# UO-31 renal = tested on: UO-31 renal
# TK-10 renal = tested on: TK-10 renal
# ACHN renal = tested on: ACHN renal
# CAKI-1 renal = tested on: CAKI-1 renal
# A498 renal = tested on: A498 renal
# CCRF-CEM leukemia = tested on: CCRF-CEM leukemia
# MOLT-4 leukemia = tested on: MOLT-4 leukemia
# SR leukemia = tested on: SR leukemia
# RPMI-8226 leukemia = tested on: RPMI-8226 leukemia
# OVCAR-8 ovarian = tested on: OVCAR-8 ovarian
# OVCAR-5 ovarian = tested on: OVCAR-5 ovarian
# OVCAR-4 ovarian = tested on: OVCAR-4 ovarian
# SK-OV-3 ovarian = tested on: SK-OV-3 ovarian
# OVCAR-3 ovarian = tested on: OVCAR-3 ovarian
# HS 578T breast = tested on: HS 578T breast
# NCI/ADR-RES ovarian = tested on: NCI/ADR-RES ovarian
# IGROV1 ovarian = tested on: IGROV1 ovarian
Compound,growth (SK-MEL-2 melanoma),growth (SN12C renal),growth (UO-31 renal),growth (TK-10 renal),growth (ACHN renal),growth (CAKI-1 renal),growth (A498 renal),growth (CCRF-CEM leukemia),growth (MOLT-4 leukemia),growth (SR leukemia),growth (RPMI-8226 leukemia),growth (OVCAR-8 ovarian),growth (OVCAR-5 ovarian),growth (OVCAR-4 ovarian),growth (SK-OV-3 ovarian),growth (OVCAR-3 ovarian),growth (HS 578T breast),growth (NCI/ADR-RES ovarian),growth (IGROV1 ovarian)
Cc1ccc(C2CC3c4ccccc4C2C2CCCCN32)cc1 (stereo unspecified),88.2%,90.3%,91.7%,97.1%,97.8%,95%,139%,92.2%,94.8%,106%,60.1%,109%,96.2%,82.6%,91.7%,67.7%,93.3%,94.1%,
CC(=O)Oc1cc2cnc3c4cc(OC(C)=O)c(OC(C)=O)cc4ccc3c2cc1OC(C)=O,56.3%,14.6%,-2.09% (active),21.8%,15.3%,6.51% (active),-15.6% (active),-6.55% (active),-6.19% (active),-8.28% (active),12.8%,-22.1% (active),54.6%,-4.13% (active),26.9%,-3.27% (active),28.1%,13.3%,-12.8% (active)
COc1ccc(N(Cc2cc(OC)c(OC)c(OC)c2)C2OC(=O)c3ccccc32)cc1 (stereo unspecified),21.5%,52.8%,53.5%,53.5%,61.5%,45.7%,14%,9.62% (active),19.2%,12.1%,10.6%,22.1%,65.5%,62.7%,13.3%,-18.4% (active),22.1%,10.1%,36.3%
COc1c(Cl)cc(Cl)cc1Cl,117%,100%,88.4%,109%,112%,126%,96.5%,110%,91.4%,101%,118%,112%,121%,,107%,109%,87.8%,112%,97.4%
COc1ccc(C(=O)c2sc3nc4c(cc3c2N)CCCC4)cc1OC,25.3%,62.8%,55.7%,83%,63%,57.9%,34.9%,28.9%,6.5% (active),-7.02% (active),10.4%,43.1%,86.9%,60.7%,71.6%,20.6%,74%,19.7%,35.9%
NCc1cn2cc(Cl)sc2n1,102%,105%,88.8%,92.1%,102%,102%,90.8%,103%,110%,102%,106%,105%,98%,100%,103%,114%,113%,111%,109%
CCCCCCCCCCCCCCCC[N+]1(CC)CCCC1,-59.2% (active),-16.7% (active),38.3%,-59.1% (active),9.99% (active),-41.8% (active),-9.64% (active),-67% (active),-67.3% (active),-39.9% (active),-54.7% (active),-42.5% (active),0.586% (active),-4.99% (active),-25.1% (active),-52.5% (active),-8.22% (active),85.8%,-76% (active)
CC#Cc1nc2ccccc2c(=O)[nH]1,45.4%,35.3%,22.9%,48%,28.8%,54.5%,-44.8% (active),19.6%,19.3%,39.4%,2.5% (active),42%,76.4%,18.4%,112%,4.22% (active),58.7%,55%,14%
CCOC(=O)N1CCN(c2nc(Nc3cc(C)[nH]n3)c3ccccc3n2)CC1,52.4%,45.8%,47.4%,40.9%,50.7%,20.8%,-21.8% (active),40.1%,69.1%,17.3%,37.3%,74%,55.9%,49.5%,47.8%,55.3%,29.6%,55.4%,35.6%
COc1cc(-c2c3sc(=O)[nH]c3nc3c2c(=O)[nH]n3C(C)C)cc2c1OCO2,101%,99.4%,96.8%,114%,95.8%,88.8%,67.1%,125%,104%,81.5%,124%,108%,96.6%,86%,114%,114%,105%,102%,101%
COc1cc(OC)c(/C=C/c2cc[n+](C)c3ccccc23)c(OC)c1,-8.65% (active),10.7%,61%,53.4%,71.8%,67.1%,9.92% (active),7.13% (active),3.59% (active),-16.8% (active),-2.59% (active),-8.8% (active),49.4%,13.6%,-10.8% (active),-26.6% (active),18.8%,91.3%,6.79% (active)
Cc1ccc(S(=O)(=O)N(CCc2ccc(Cl)cc2)S(=O)(=O)c2ccc(C)cc2)cc1,75.3%,105%,70%,83.9%,95.2%,72.8%,115%,83.7%,66.5%,82.5%,76.9%,,106%,86.5%,85.2%,95%,103%,87.9%,89.1%
CC(=O)OCC(=O)C1CCC=CC1OC(C)=O (stereo unspecified),88.3%,99.4%,66.4%,110%,100%,93.4%,110%,99.7%,95.9%,98.9%,100%,97.2%,104%,94.4%,87.9%,107%,110%,100%,102%
COc1ccc(C(=O)c2sc3nc(-c4ccccc4OC)ccc3c2N)cc1OC,89.5%,66.1%,53.4%,79.7%,66.9%,62.4%,47.7%,26.5%,-45% (active),21.6%,19.7%,43.2%,89.8%,61.5%,107%,68.9%,55.6%,33.1%,57.5%
CCc1ccccc1NC(=O)c1sc2nc3c(cc2c1N)C(=O)CCC3,19.9%,45.4%,44.5%,54.7%,58.4%,29.9%,-9.7% (active),13.6%,24.4%,9.38% (active),17.8%,24.3%,33.5%,60.9%,6.9% (active),-12.7% (active),22.6%,5.24% (active),33.3%
Cc1ccc(NC(=O)c2sc3nc4c(cc3c2N)C(=O)CCC4)cc1C,37%,52.9%,56.6%,59.9%,52.2%,35.7%,-2.89% (active),13.6%,27.6%,22.9%,11.4%,31.6%,32.6%,76%,4.9% (active),-10.2% (active),28.1%,10.9%,23.9%
